# According to the supplement of paper PMC13392028:
# The full ranking holds about 4,100 sequences; the median of “RBNS R-value (6-mer enrichment in protein-bound RNA vs input library)” is about 0.96, and the highest 2% start at about 2.4. The sample as a whole holds a higher share of the highest values than the screen did.
# Tested on: PyIESI-1 RRM domain (Plasmodium yoelii PY17X_0911200 aa 795-956, GST fusion)
# Assay: RBNS R-value (6-mer enrichment in protein-bound RNA vs input library) (ratio); higher = stronger binding preference; the methods of the paper give 50 / 100 / 500 nM protein instead
# Protocol: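 RNA Bind-n-Seq: recombinant GST-tagged IESI-1 RRM domain was incubated at room temperature with a random 40-nt in vitro transcribed RNA library at 250, 500 or 1000 nM protein. Bound RNA was pulled down on glutathione beads and sequenced. R-value is the enrichment of each 6-mer in the bound RNA relative to the input library. Each 6-mer sits inside the random 40-mer context, not as an isolated oligo. Values are replicate 1 only.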
Sequence,RBNS R-value (protein concentration: 250 nM),RBNS R-value (protein concentration: 500 nM),RBNS R-value (protein concentration: 1000 nM)
GUUGAC,1.02,1.02,1.01
CGUGCU,0.967,0.973,0.954
GGUUCG,0.887,0.904,0.88
GAUAUG,2.3,2.32,2.43
GAUUCA,2.85,2.7,2.92
UCGAUG,2.22,2.24,2.37
CGGAUG,1.22,1.18,1.18
CGAUAA,1.27,1.33,1.41
AUUGAU,5.75,5.29,5.52
GCGAUC,1.09,1.12,1.13
UUUGAA,1.15,1.15,1.13
UUGAGA,1.31,1.32,1.31
AUACCA,0.709,0.723,0.733
CUUGAC,1.61,1.59,1.61
UUUUGA,2.87,2.69,2.76
UCCAGG,1,1,1
GCGACC,1.08,1.08,1.09
CUGAUC,2.39,2.38,2.58
GGAUAG,0.94,0.954,0.908
GGUGAC,1.01,1.04,0.983
AUUGAG,1.23,1.24,1.21
GUGAUU,4.55,4.24,4.44
CAUUCG,1.01,1.05,1.07
CAGAUA,0.96,0.988,1.02
AUAGUC,0.632,0.65,0.627

Sequence,RBNS R-value (protein concentration: 250 nM),RBNS R-value (protein concentration: 500 nM),RBNS R-value (protein concentration: 1000 nM)
UAUGUC,0.642,0.672,0.661
GCUACG,0.896,0.915,0.905
AGAUUC,1.47,1.49,1.58
UCUUGC,1.12,1.17,1.18
CGAUGU,2.03,2.04,2.13
CACCUG,1.72,1.67,1.73
GAUUGC,3.17,2.85,2.87
AUUUGC,1.82,1.76,1.77
GGUGAA,1,1.02,0.954
CUGAUU,6.33,5.69,5.82
GCUGAU,3.92,3.7,3.79
UAUUGA,1.66,1.61,1.65
GAUCGG,0.955,0.963,0.942
CAUGUU,0.726,0.757,0.737
AAUUAA,0.471,0.515,0.483
CAGUGA,1.6,1.58,1.62
AGAUUA,1.09,1.16,1.25
CAUGCA,0.757,0.762,0.774
CUCUGA,1.97,1.91,1.94
CUGACA,1.26,1.25,1.26
GCCAGU,0.86,0.901,0.892
UUGAAG,1.08,1.11,1.08
AGGCUU,0.943,0.943,0.919
ACACUC,1.07,1.05,1.07
AGCCUU,0.931,0.961,0.982

Sequence,RBNS R-value (protein concentration: 250 nM),RBNS R-value (protein concentration: 500 nM),RBNS R-value (protein concentration: 1000 nM)
CGACAG,1.01,0.998,0.998
GUGAAA,0.997,0.961,0.925
GGAUUU,1.08,1.1,1.06
GAUUGA,3.24,3.03,3.05
UUCUGC,1.19,1.21,1.22
GAUAGA,1.92,1.93,2
GCUGAC,1.21,1.23,1.23
UAUGGG,0.863,0.942,0.916
CAUGAG,0.978,0.984,0.979
GAUGAG,3.25,3.07,3.06
UCAUUU,0.748,0.785,0.825
CCGAUU,2.3,2.23,2.34
ACUGAG,1.18,1.19,1.13
CAUUUU,0.849,0.886,0.903
AUUUAU,0.824,0.83,0.836
CUGAAC,1.05,1.06,1.05
UCUCAA,0.805,0.835,0.84
GCGGGC,1.09,1.09,1.07
UCGCGU,0.843,0.85,0.835
CUGAUG,6.48,5.8,5.87
UCUGAC,1.13,1.12,1.13
AUGAAU,1.41,1.35,1.36
AGGAUG,1.22,1.18,1.18
GUAGUG,0.958,0.965,0.926
CCUGAA,1.23,1.24,1.23

Sequence,RBNS R-value (protein concentration: 250 nM),RBNS R-value (protein concentration: 500 nM),RBNS R-value (protein concentration: 1000 nM)
AAUGAC,1.19,1.23,1.25
GAUAUU,1.57,1.65,1.77
UUGAUC,2.63,2.7,2.9
CCGAUG,2.44,2.4,2.5
UGUUUC,0.901,0.972,0.97
UUGACC,1.42,1.42,1.47
GUGAGA,1.03,1.06,0.984
UUGCAC,1.32,1.29,1.31
ACUGAC,1.18,1.16,1.18
UAUCAG,0.589,0.619,0.59
GAUUUG,4.2,3.81,3.78
UCAGAC,0.883,0.894,0.893
UGAUUA,6.31,5.88,6.3
UCUUCC,0.978,1.01,1.03
GAUAGU,1.39,1.41,1.45
CGGGUA,0.923,0.929,0.9
UGAUCG,1.64,1.68,1.74
CGAUGA,3.48,3.36,3.47
UCUGGC,1.18,1.18,1.17
AGUGAU,3.53,3.36,3.56
GCAGUG,1.11,1.14,1.12
AUUCGG,1.21,1.23,1.22
